# Reference: the supplement of paper PMC9925115
# Counter-ions that a name gives are not always drawn. ± gives the uncertainty stated by the source.
# Tested on: FLX1
# Test: cell viability z-score within plate (CellTiter-Glo), mean of 3 biological replicates; higher = higher viability relative to plate (less growth inhibition)
# Settings: 2 µM; time (hr): 120
# Procedure: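 FLX1 fibrolamellar carcinoma cells (DNAJB1-PRKACA fusion), 600 cells/well in 384-well plates, treated with a Selleck kinase inhibitor library (L1200) at 2 uM for 5 days (120 hr); viability by CellTiter-Glo. A z-score was computed within each plate and averaged over three biological replicates.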
row,SMILES,cell viability z-score within plate
1,O=C(NC1CCNCC1)c1n[nH]cc1NC(=O)c1c(Cl)cccc1Cl,-0.72 ± 0.28
2,COc1cc2ncnc(Nc3ccc(O)c(Br)c3)c2cc1OC,0.753 ± 0.38
3,Oc1ccc(Nc2nc(-c3ccc(Cl)cc3)cs2)cc1,0.219 ± 0.2
4,CNc1nc(Nc2cn(C(C)(C)C#N)nc2C)ncc1C(F)(F)F,0.707 ± 0.76
5,N#CC[C@H](C1CCCC1)n1cc(-c2ncnc3[nH]ccc23)cn1,0.242 ± 0.22
6,Cc1cc(C(=O)NOCCO)c(Nc2ccc(I)cc2F)n(C)c1=O,0.132 ± 0.35
7,CC(C)c1cnn2c(NCc3ccccc3)cc(NCCCCCCN)nc12,0.577 ± 0.3
8,COc1cccc2cc(-c3nc([C@H]4CC[C@H](C(=O)O)CC4)n4ncnc(N)c34)[nH]c12,0.362 ± 0.51
9,C#Cc1cccc(Nc2ncnc3cc(OC)c(OCCCCCCC(=O)NO)cc23)c1,-0.217 ± 0.35
10,Cc1c(NC(=O)OC[C@@H]2COCCN2)cn2ncnc(Nc3ccc4c(cnn4Cc4cccc(F)c4)c3)c12,-2.76 ± 1.1
11,NC(=O)c1ncn([C@@H]2O[C@H](CO)[C@@H](O)[C@H]2O)c1N [AICAR (Acadesine)],0.371 ± 0.82
12,Cc1cc(CS(=O)(=O)c2ccccc2)cc(OCc2ccc(CN3CCC[C@@H]3CO)cc2)c1,0.378 ± 0.24
13,N#C/C(=C(/N)Sc1ccc(N)cc1)c1ccccc1C(F)(F)F,-0.253 ± 0.36
14,Cc1ccc(-n2nc(C(C)(C)C)cc2NC(=O)Nc2ccc(OCCN3CCOCC3)c3ccccc23)cc1 [Doramapimod (BIRB 796)],0.479 ± 0.82
15,CC(C)(C)c1ccc(S(=O)(=O)/C=C/C#N)cc1,-0.975 ± 1.1
16,N=C(N)NC(=N)NCCc1ccccc1 [Phenformin HCl],1.08 ± 0.3
17,O=C(O)[C@]1(Cc2cccc(Nc3nccs3)n2)CC[C@@H](Oc2cccc(Cl)c2F)CC1,-1.08 ± 1
18,Fc1cc(-c2cccc3ncc(-c4cnn(C5CCNCC5)c4)nc23)cc(F)c1CN1CCOCC1,-1.08 ± 1.1
19,C=CC(=O)Nc1cc(Nc2nccc(-c3cn(C)c4ccccc34)n2)c(OC)cc1N(C)CCN(C)C [Osimertinib (AZD9291)],-0.225 ± 0.34
20,O=C1Nc2ccccc2/C1=C1/Nc2ccccc2C1=O [Indirubin],1.02 ± 0.66

row,SMILES,cell viability z-score within plate
1,CCn1c(N)c(C(=O)NC)c(=O)c2ccc(C#CC(C)(O)COC)nc21 (centres undefined),-1.49 ± 1.7
2,CC1(COc2ccc3c(c2)ncn3-c2ccc3cccc(N4CCC(N)CC4)c3n2)COC1,0.0444 ± 0.77
3,O=c1ncn2nc(Sc3ccc(F)cc3F)ccc2c1-c1c(Cl)cccc1Cl,-3.62 ± 2.1
4,Oc1c2ccccc2c2c3c(cccc13)N=N2,0.48 ± 0.65
5,CNC(=O)Nc1ccc(-c2nc(N3CC4CCC(C3)O4)c3cnn(C4CCC5(CC4)OCCO5)c3n2)cc1,0.631 ± 0.77
6,COc1cc2nccc(Oc3ccc(NC(=O)C4(C(=O)Nc5ccc(F)cc5)CC4)cc3)c2cc1OC,0.561 ± 0.36
7,CS(=O)(=O)N1CCc2c(-c3cnc(N)nc3)nc(N3CCOCC3)nc21,0.617 ± 0.29
8,CCS(=O)(=O)Nc1ccc2c(c1)/C(=C(/Nc1ccc(CN3CCCCC3)cc1)c1ccccc1)C(=O)N2 [Hesperadin],-2.01 ± 0.23
9,CNC(=O)c1ccccc1Sc1ccc2c(/C=C/c3ccccn3)n[nH]c2c1 [Axitinib],0.834 ± 0.44
10,C=CC(=O)Nc1cccc(Oc2nc(Nc3ccc(N4CCN(C)CC4)cc3OC)ncc2Cl)c1,0.221 ± 0.37
11,CC1(C)CNc2cc(NC(=O)c3cccnc3NCc3ccncc3)ccc21 [Motesanib Diphosphate (AMG-706)],0.0691 ± 0.21
12,Nc1ccc(C(=O)Nc2cccc(-c3nc(N4CCOCC4)c4oc5ncccc5c4n3)c2)cn1,0.775 ± 0.24
13,Cc1ccc(C(=O)Nc2ccc(CN3CCN(C)CC3)c(C(F)(F)F)c2)cc1C#Cc1cnc2cccnn12,-1.09 ± 0.7
14,Cc1ccc(NC(=O)c2cccc(N(C)C)c2)cc1NC(=O)c1ccc(O)cc1,-0.188 ± 0.87
15,Cn1cc(C2=C(c3ccc(Cl)cc3Cl)C(=O)NC2=O)c2ccccc21,-1.2 ± 0.71
16,COc1cc(N2CCC(N(C)C)CC2)ccc1Nc1ncc(Cl)c(Nc2ccccc2P(C)(C)=O)n1,0.0333 ± 0.4
17,Cn1ncc(Cl)c1-c1cc(C(=O)N[C@H](CN)Cc2ccc(F)c(F)c2)oc1Cl,-0.657 ± 0.15
18,O=C(Nc1ccc(OC(F)(F)F)cc1)c1sccc1NCc1ccnc2ccccc12,0.792 ± 0.22
19,Nc1cccc(-c2cc3c(Oc4cccc(O)c4)ncnc3[nH]2)c1,-0.5 ± 0.21
